From publication PMC5540273 (PLoS ONE, 2017)

Legend:
[1] = system: ACVR1
[2] = system: ACVR2B
[3] = system: ABL1-nonphosphorylated
[4] = system: ACVR2A
[5] = system: AAK1
[6] = system: ABL1-phosphorylated
[7] = system: ACVR1B
[8] = system: AURKC
[9] = system: AURKA
[10] = system: AKT3
[11] = system: AKT1
[12] = system: AURKB
[13] = system: T1, ASK1
T1 construct: gene MAP3K5

[14] = system: AKT2
[15] = system: ADCK4
[16] = system: T2, ARK5
T2 construct: gene NUAK1

[17] = system: T3, AMPK-alpha1
T3 construct: gene PRKAA1

[18] = system: AXL
[19] = system: T4, ASK2
T4 construct: gene MAP3K6
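Also: kd values determined as follow-up on hits from a single-replicate KINOMEscan panel screen.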

## Cn1ccc2ncnc(Oc3cccc(C(=O)Nc4ccccc4)c3)c21
[1]
  Kd: > 10000 nM

## Fc1cccc(COc2nnc(-c3ccc4c(c3)CCO4)o2)c1
[2]
  Kd: > 10000 nM

## CC(=O)Nc1nc2cnc(Nc3cc(NC(=O)c4cccc(CCC#N)c4)ccc3C)nc2s1
[3]
  Kd: > 10000 nM

## Cc1ccccc1-n1cnc2c(N)ncnc21 [SKF-97510]
[3]
  Kd: > 10000 nM

## COc1cccc(NC(=O)NC2CCN(c3ccnc(Nc4ccc(F)cc4)n3)C2)c1 (stereo not shown) [GSK1379721]
[4]
  Kd: > 10000 nM

## O=C(Nc1n[nH]c2cc(-c3cccc(F)c3F)ccc12)C1CC1 [SB-733894]
[5]
  Kd: 2100 nM

## Cc1cccc(-c2nc(-c3ccc(S(C)(=O)=O)cc3)sc2-c2ccnc(NCCc3ccccc3)c2)c1
[3]
  Kd: 330 nM

## COc1ccccc1-c1ccc2c(NC(=O)C3CC3)n[nH]c2n1 [SB-711239]
[6]
  Kd: > 10000 nM

## Cc1cccc(-c2cc(Nc3ccncc3)c3ccccc3n2)n1 [GSK223675]
[7]
  Kd: 31 nM

## Cc1cccc(-c2nc(C)cc(Nc3ccncc3)n2)n1 [GSK257997]
[5]
  Kd: > 10000 nM

## Cc1cccc(-c2nc(Nc3cccc(C(N)=O)c3)c3ccccc3n2)n1 [GW876019]
[7]
  Kd: 1600 nM

## Cc1csc(-c2nc(Nc3ccncc3)c3ccccc3n2)n1 [GW869640]
[7]
  Kd: 39 nM

## COc1ccc2nc(-c3cccc(C)n3)nc(Nc3ccncc3)c2c1 [GSK204919]
[7]
  Kd: 150 nM

## COc1cc2ncn(-c3cc(OCC4CCCO4)c(C(N)=O)s3)c2cc1OC (stereo not shown) [GSK204607]
[8]
  Kd: > 10000 nM

## Clc1cc(Cl)cc(Nc2ccnc(Nc3cc(Cl)cc(Cl)c3)n2)c1 [GSK175726]
[9]
  Kd: > 10000 nM

## Nc1ncnc2[nH]c(-c3ccccc3)nc12 [AH5015]
[9]
  Kd: > 10000 nM

## Cc1c(Cn2ccn3c(=O)cc(N4CCOCC4)nc23)cccc1C(F)(F)F [GSK2289044]
[10]
  Kd: > 10000 nM

## Cc1cc(N2Cc3ccccc3C2)nc(Nc2ccc(S(=O)(=O)N3CCOCC3)cc2)n1.Cl [GSK1669917]
[11]
  Kd: > 10000 nM

## Cn1ccc2ncnc(Oc3ccc(Nc4nc5ccccc5[nH]4)cc3)c21
[12]
  Kd: 59 nM

## CC(C)(C)c1ccc(C(=O)Nc2cn3cc(-c4cccnc4)ccc3n2)cc1
[13]
  Kd: 64 nM

## Cn1cncc1-c1ccc2ncnc(Nc3ccc(OCc4ccccc4)cc3)c2c1 [GW320571]
[12]
  Kd: > 10000 nM

## CS(=O)(=O)c1ccc(-c2nc3n(c2-c2ccncc2)CCC3)cc1 [SKF-105942]
[14]
  Kd: > 10000 nM

## Fc1cc(Cl)ccc1Nc1ccnc2cc(-c3ccc(CN4CCCCC4)o3)ccc12 [GW560116]
[9]
  Kd: > 10000 nM

## Cc1ccc(C(=O)Nc2ccc(Nc3ccnc4cc(-c5ccccn5)ccc34)cc2O)cc1.Cl [GW440146]
[12]
  Kd: 290 nM
[8]
  Kd: 500 nM

## Cl.Oc1ccc(-c2nc(-c3ccccc3)[nH]c2-c2ccncc2)cc1 [SB-428218]
[15]
  Kd: > 10000 nM

## Cc1ccc(-c2cc(-c3c[nH]nc3-c3ccccn3)ccn2)cc1 [GW684088]
[16]
  Kd: > 10000 nM

## CCn1c(-c2cccnc2O)nc2cnccc21 [SB-736715]
[15]
  Kd: > 10000 nM

## COc1cc(Nc2nccc(N3CCC(NC(=O)Nc4cc(C)ccc4C)C3)n2)cc(OC)c1OC (stereo not shown) [GSK1379762]
[9]
  Kd: 1100 nM
[12]
  Kd: 240 nM
[8]
  Kd: 200 nM

## Nc1nc(-c2nccs2)c(-c2ccnc3ccccc23)s1 [GW693542]
[10]
  Kd: > 10000 nM

## Cc1nnc(-c2ccc3occ(-c4ccc(S(C)=O)cc4)c3c2)[nH]1 (stereo not shown)
[17]
  Kd: > 10000 nM

## COc1cccc(-c2cc(-c3c[nH]nc3-c3ccccn3)ccn2)c1 [GW680338]
[8]
  Kd: > 10000 nM

## CCCc1ccc(S(=O)(=O)NC2CCN(c3ccnc(Nc4ccc(F)cc4)n3)C2)cc1 (stereo not shown) [GSK1379715]
[14]
  Kd: > 10000 nM

## CC(C)(C)c1ccc(C(=O)Nc2cn3cc(Cl)ccc3n2)cc1
[13]
  Kd: 1500 nM

## C[C@@H]1CCCCN1c1cc(-c2ccc3c(N)n[nH]c3c2)nc(N)n1 [GSK2258759]
[9]
  Kd: > 10000 nM

## O=c1cc(N2CCOCC2)nc2n(Cc3cccc(Cl)c3Cl)ccn12 [GSK2286295]
[18]
  Kd: > 10000 nM

## COc1cc2ncnc(Nc3ccc4nc(-c5ccccc5)[nH]c4c3)c2cc1OC.Cl [GW282450]
[9]
  Kd: 2300 nM

## COc1ccc(CNC(=O)NC2CCN(c3ccnc(Nc4cc(OC)c(OC)c(OC)c4)n3)C2)cc1 (stereo not shown) [GSK1379748]
[12]
  Kd: 330 nM

## CSc1nn2c(=O)cc(N3CCOCC3)nc2n1Cc1cccc(C(F)(F)F)c1C [GSK2363608]
[19]
  Kd: > 10000 nM

## Cc1cc(NCC(c2ccccc2)c2ccccc2)nc(NCc2ccc(C(F)(F)F)cc2)n1 [GW497681]
[15]
  Kd: 2300 nM

## Cn1ccc2ncnc(Oc3ccc(NC(=O)Nc4ccccc4)cc3)c21
[12]
  Kd: 110 nM
[8]
  Kd: 110 nM

## O=C(Nc1ccc2c(c1)OCO2)NC1CCN(c2ccnc(Nc3ccc(F)cc3)n2)C1 (stereo not shown) [GSK1379724]
[12]
  Kd: 6900 nM

## COc1ccccc1CNC(=O)c1cc(C(=O)c2ccccc2C)c[nH]1 [GSK364507]
[9]
  Kd: > 10000 nM
